# Compound activity from PubChem BioAssay.
# An excerpt weighted towards active compounds, which were near 19% of everything screened.
# ELG1 DNA repair: inhibitors of ELG1-dependent DNA repair in HEK293T cells. HEK293T ELG1-luciferase reporter, luminescence, 16 h; DNA damage induced by 5-fluorouridine. Potency, µM (top dose mostly 46.1 µM), usual class: inhibitors. hit rate 2.3% among 330,000. AID 504467; further: nearly all actives have a fitted effect of over 55% in size
#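 Overnight (16 hr) co-exposure of 2,000 cells/well to 5-fluorouridine and compound at 37 °C preceded detection. Luciferase was quantified via ONE-Glo luminescence; loss of signal denotes inhibition.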
# TDP1 inh: blocks human tyrosyl-DNA phosphodiesterase 1; Q9NUW8; recombinant TDP1, AlphaScreen DNA substrate cleavage; Potency, µM (titrated, usually from 130 µM), hits mostly inhibitors; hit rate 0.28% among 350,000; AID 485290; further: nearly all actives have a fitted effect of over 40% in size
# Target sequence (Q9NUW8 whole entry, looked up): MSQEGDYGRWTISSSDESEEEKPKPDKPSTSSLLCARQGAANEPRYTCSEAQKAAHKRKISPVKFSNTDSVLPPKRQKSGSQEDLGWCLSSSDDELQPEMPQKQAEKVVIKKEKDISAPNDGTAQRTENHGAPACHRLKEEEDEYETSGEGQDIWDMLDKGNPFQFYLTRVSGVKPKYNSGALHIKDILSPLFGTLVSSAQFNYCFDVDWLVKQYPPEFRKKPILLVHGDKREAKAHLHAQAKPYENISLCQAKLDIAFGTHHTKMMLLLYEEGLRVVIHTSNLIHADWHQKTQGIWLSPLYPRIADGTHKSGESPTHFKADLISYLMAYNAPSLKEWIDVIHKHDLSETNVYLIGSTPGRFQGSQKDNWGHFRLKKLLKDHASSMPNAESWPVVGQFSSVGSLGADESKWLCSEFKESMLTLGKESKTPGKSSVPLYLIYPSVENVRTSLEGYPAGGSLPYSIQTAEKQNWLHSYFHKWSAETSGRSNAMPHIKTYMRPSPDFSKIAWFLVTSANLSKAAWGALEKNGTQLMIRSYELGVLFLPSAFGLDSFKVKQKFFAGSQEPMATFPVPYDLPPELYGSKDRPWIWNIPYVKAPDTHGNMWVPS
#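 AlphaScreen read-out: signal falls as enzyme removes the 3' tyrosine-FITC from a 5'-biotinylated DNA oligo (15 nM, 5 min, RT). Enzyme was E. coli-made recombinant Tdp1 at 1 nM, exposed to compound for 15 min beforehand; beads 10 ug/ml, 10 min.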
# TDP1 cell CPT: DT40-hTDP1 cell growth loss with CPT | chicken DT40 Tdp1-/-;hTDP1 cells + 20 nM CPT, ATP luminescence, 48 h | Potency, µM (highest dose often 46.2 µM), actives largely listed as inhibitors | hit rate 12% among 420,000 | AID 686979; further: nearly all actives have a fitted effect of over 55% in size
#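 Cell growth measured by CellTiter-Glo luminescence after a minimum 48 h, 37 C compound exposure with 20 nM CPT in Tdp1-knockout DT40 cells stably expressing hTDP1, seeded 400/well; qHTS titration format.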
# IL-1B inflam inh: inhibitors of inflammasome signaling (IL-1 beta secretion). THP-1 LPS/ATP IL-1B secretion, AlphaLISA, 16 h; active compounds read low. activity change, % at 57.5 µM. hit rate 4.7% among 360,000. AID 743279; in the data active means activity change below about -50%; inconclusive means mostly about -30% to -49%
#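 THP-1 cells pretreated 1 hr with compounds (up to 57.5 uM final), then stimulated with LPS (250 ng/mL final) plus ATP (1.25 mM final); secreted IL-1B measured by AlphaLISA after 16 hr, decreased signal indicating inhibition.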
# Giardia killer: kills Giardia lamblia; Giardia lamblia trophozoite viability; hit rate 0.15% among 340,000; AID 540267; activity change, % at 7.66 µM, hits read low; in the data active means activity change below about -80%; inconclusive means between about -30% and that limit;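 further: parasites exposed to compound for two days anaerobically before the ATP read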
#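 Giardia lamblia trophozoites (100 cells/well) were incubated with compounds for 48 h at 37 deg C under anaerobic conditions. Viability was read as ATP content by one-step luminescence after 15-30 min at room temperature.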
# DT40 TDP1 no CPT: qHTS for Inhibitors of human tyrosyl-DNA phosphodiesterase 1 (TDP1): qHTS in cells in absence of CPT; DT40 Tdp1-/- hTDP1 cells, no CPT, ATP luminescence, 48 h; Potency, µM (top dose mostly 46.2 µM), usual class: inhibitors; hit rate 15% among 420,000; further: nearly all actives have a fitted effect of over 55% in size
#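 Cells were dispensed at 400 per well, compounds added by pin tool, plates incubated ≥48 hr at 37 °C, then CellTiter-Glo added for 30 min at room temperature before luminescence reading. Line: DT40 Tdp1-/- complemented with hTDP1; camptothecin omitted.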
# Hits are given with their value; - = inactive; ? = inconclusive; . = not tested or not shown; [ ] = another dose, or the depositor's remark. Unless noted, the call rests on the fitted dose curve; in most records, active means well fitted curve in the direction sought with a large enough effect; inconclusive means small, poorly fitted or top-dose-only effect, or another doubt; inactive means no such curve, though single readings can be large; an effect the other way counts as inactive or inconclusive.
SMILES,ELG1 DNA repair,TDP1 inh,TDP1 cell CPT,IL-1B inflam inh,Giardia killer,DT40 TDP1 no CPT
COc1ccc(C(C(=O)NC2CCCC2)N(C(=O)c2csnn2)C2CCCC2)cc1 (stereo not drawn),-,-,-,-,-,?
Cc1ccccc1NC(=O)CSCn1nnc2c(=O)[nH]c(Cc3ccc(F)cc3)nc21,.,-,-,.,.,-
Cc1cccc2sc(NNC(=O)c3ccc(S(=O)(=O)N4CCCC(C)C4)cc3)nc12 (stereo not drawn),?,-,4.1µM,-,-,3.7µM
CC(CC(=O)Nc1cccc(Cl)c1)c1ccccc1 (stereo not drawn),-,-,?,-72,-,?
Cc1nc2ccccc2c2c1CC(C(C)(Cl)Br)O2 (stereo not drawn),?,-,6.5µM,-,-,3.7µM
CC(=O)Nc1ccc(/C=C/c2ccnc3ccccc23)cc1,.,.,15.8µM,.,.,11.2µM
Cc1ccc(-c2c(C(=O)N3CCN(c4ccc(F)cc4)CC3)oc(=O)c3ccccc23)cc1,.,-,?,.,.,?
CCCN(C)CCCOc1cc2nc(N3CCCN(C)CC3)nc(NC3CCN(C)CC3)c2cc1OC,.,.,8.9µM,.,.,13µM
COc1ccc(CNC(=O)CSc2n[nH]c(C)c2[N+](=O)[O-])cc1,-,-,-,-,-,-
Cc1cccnc1NC(=O)CNC(=O)C12CC3CC(CC(C3)C1)C2,-,-[0.505 µM],-,-,-,-
Cc1cc(C)cc(-n2c(SCC(=O)NCc3ccc4c(c3)OCO4)nc3ccccc3c2=O)c1,?,-,7.31µM,-,-,18.4µM
Cn1c(/C=C/c2ccc(Cl)cc2)c([N+](=O)[O-])c(=O)n(C)c1=O,?,.,?,-100,-,21µM
CCCCCCCOc1ccc(OC(=O)c2cccnc2)cc1,?,-,5.17µM,-,-,8.2µM
O=c1[nH]c2ccccc2cc1CN(Cc1cccnc1)S(=O)(=O)c1ccc(Cl)cc1,?,-,?,-61,-,26µM
COC(=O)c1ccc2c(=O)n(CCCCCC(=O)N3CCN(c4ccc(Cl)cc4)CC3)c(=O)[nH]c2c1,.,-,?,.,.,?
O=C(Nc1ccc(O)c(-c2nc3ccccc3o2)c1)c1ccc(Br)cc1,.,-[12.3 µM],-,.,.,-
CN(C)CCOc1ccccc1Cc1ccccc1,-,-,?,-,-,?
CCOc1ccc(NC(=O)Cn2c(=O)n(CCCCCC(=O)NCc3ccccc3)c(=O)c3sccc32)cc1,.,-,?,.,.,16.4µM
O=C(COc1ccccc1[N+](=O)[O-])Nc1ccc(NC(=O)c2cc3ccccc3o2)cc1,-,-,23µM,-,-,?
COc1cccc(Nc2nc3ccccc3c(=O)[nH]2)c1,?,-,-,-,-,-
COc1ccc(C)cc1NS(=O)(=O)c1cccc2nonc12,-,-,-,-,-,-
COc1cc(NC(=O)O[C@@H]2C(=O)c3cc(Br)ccc3O[C@H]2c2ccc3c(c2)OCO3)cc(OC)c1OC,.,-,.,.,.,.
CCn1c(=O)c2cc(C(=O)N(C)CC(OC)OC)sc2c2ccccc21,-,.,?,-,-,?
COc1ccccc1-c1ccc2c(c1)O[C@@H](CN(C)C(=O)c1ccncc1)[C@H](C)CN([C@@H](C)CO)S2(=O)=O,.,.,?,-,.,-
CCCCOc1ccccc1C(=O)N(Cc1cccc(F)c1)C1CCS(=O)(=O)C1 (stereo not drawn),.,-,?,.,.,?
SMILES,ELG1 DNA repair,TDP1 inh,TDP1 cell CPT,IL-1B inflam inh,Giardia killer,DT40 TDP1 no CPT
CC1(C)O[C@@H]2[C@H](O1)[C@@H](CO)O[C@H]2n1cnc2c(=O)[nH]cnc21,-,-,29µM,-,-,-
Cc1ccc(CNC(=O)CSc2ncc(C(=O)Nc3ccccc3)c(=O)n2C)cc1,?,-,12µM,-,-,15µM
CCCCN(CCCC)C(=O)c1nsnc1-c1ccccc1O,-,-,-,-,-,-
O=C(c1ccco1)N1CCN(Cc2cc(=O)c(OCc3ccc([N+](=O)[O-])cc3)co2)CC1,-,-,-,-,?,-
COc1ccc(NC(=O)c2sc3nc(N4CCOCC4)c4c(c3c2N)CC(C(C)C)OC4)c(OC)c1 (stereo not drawn),-,-,-,-,-,-
Cc1nn(Cc2c(F)c(F)c(F)c(F)c2F)c(C)c1NC(=O)c1ccc(COc2ccc(Cl)cc2Cl)o1,-,-,21µM,-63,-,15µM
COCCCN(Cc1cc(OC)c(OC)c(OC)c1)C(=S)Nc1cccc(Cl)c1,.,.,?,-,.,9.2µM
CC(C)CN(C(=O)COC(=O)C(C)N1C(=O)c2ccccc2C1=O)c1c(N)n(Cc2ccccc2)c(=O)[nH]c1=O (stereo not drawn),-,-[0.505 µM],-,-,-,-
COc1ccc(NC(=S)Nc2ccc(F)cc2)cc1,-,-,?,-,-,26µM
COc1ccc2oc(=O)cc(CN3CCN(C(=O)c4ccccc4Br)CC3)c2c1,.,-,?,.,.,?
O=C(Cn1ncc2c3ccccc3n(Cc3ccccc3F)c2c1=O)NCCCc1ccccc1,.,-,?,.,.,18µM
CCC(C(=O)NCCC(C)C)n1ccc2cc(S(=O)(=O)N3CCCCC3)ccc21 (stereo not drawn),-,-,13µM,-,-,8.2µM
O=C(Nc1ccn(CCCN2CCC(N3CCOCC3)CC2)c(=O)n1)OCc1ccccc1,.,.,-,-,.,-
CN(Cc1ccccc1)C(CNS(=O)(=O)c1ccccc1)c1ccccc1 (stereo not drawn),.,.,?,-,.,?
COC(=O)[C@@]12C[C@@H](CC(=O)NCc3cccc4ccccc34)C(=O)N(Cc3ccc4c(c3)OCO4)C1=CCC(C)(C)C2,.,.,?,-87,.,13µM
C=CCNC(=O)c1c[nH]c2ccc(S(=O)(=O)N(C)c3ccc(OCC)cc3)cc2c1=O,?,.,21µM,-,-,21µM
O=[N+]([O-])c1ccc(C=Nc2ccc(Cl)c([N+](=O)[O-])c2)s1,?,-,.,.,.,.
CSCCC(NC(=O)c1ccccc1Br)C(=O)N1CCCC(C(F)(F)F)C1 (stereo not drawn),-,-,-,-,-,-
COc1ccccc1Cc1c(-c2ccc(C#N)cc2)nc2ccc(Br)cn12,.,.,21µM,-,.,16µM
COCCCN1C(=O)C(CC(=O)NCc2cccc3ccccc23)CC(C(=O)N(C)C)=C1C (stereo not drawn),.,.,-,-,.,-
COc1ccc(C2CCCN2C(=S)Nc2ccc(C)cc2C)cc1OC (stereo not drawn),?,-,-,-,-,25.9µM
COc1ccccc1-c1cc(C(F)(F)F)nc(S(=O)(=O)CCCC(=O)Nc2cc(OC)c(OC)c(OC)c2)n1,.,-,?,.,.,21µM
COc1ccc(N2CCN(C(=O)COc3ncnc4ccccc34)CC2)cc1,-,-,-,-,-,-
COc1ccc(Cl)cc1NC(=O)c1c(NCc2ccc(C)o2)sc2c1CCCCC2,.,-,9.2µM,.,.,14.6µM
